Holding throughout (conditions): concentration: 1 μM, replicates: in singlicate; n = 1
The test system of assay [1] is EPHA3.
Assay [2] relates to EPHA4.
Assay [3] concerns EPHA5.
The subject of assay [4] is EPHA6.
In assay [5] the test system is EPHA7.
For assay [6], the system named is EPHA8.
Assay [7] relates to EPHB1.
Assay [8] has as its system EPHB2.
Assay [9] relates to EPHB3.
Assay [10] concerns EPHB4.
Assay [11] has as its system EPHB6.
The subject of assay [12] is ERBB2.
Assay [13] deals with ERBB3.
In assay [14] the test system is ERBB4.
Assay [15] relates to T1, ERK1.
T1 construct: gene MAPK3

Assay [16] has as its system T2, ERK2.
T2 construct: gene MAPK1

Assay [17] concerns T3, ERK3.
T3 construct: gene MAPK6

The subject of assay [18] is T4, ERK4.
T4 construct: gene MAPK4

Assay [19] has as its system T5, ERK5.
T5 construct: gene MAPK7

Assay [20] concerns T6, ERK8.
T6 construct: gene MAPK15
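Also: KINOMEscan kinase panel screen.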

With `Cc1cccc(-c2nc(Nc3ccc4ncsc4c3)c3ccccc3n2)n1` [GW867588], the “%Inh” value in assay [1] amounted to 22%; in assay [2], 21%; in assay [3], 6%; in [4], 21%; in assay [5], 0%; in assay [6] it was 4%. In addition, the “%Inh” value amounted to 30% in assay [7]; 0% in assay [8]; 22% in assay [9]; 0% in assay [10]; 0% in [11]; 6% in [12]. For the same compound, the “%Inh” value in [13] was 21%; in [14] it was 25%; in [15], 0%; in [16] it was 2%; in assay [17] it was 0%; in [18], 0%. The “%Inh” value in [19] and in assay [20] was 0% in each case.
Consider `COc1ccc(COc2cc(-n3cnc4ccccc43)sc2C(N)=O)cc1` [GSK1024304], for which the “%Inh” value in assay [1] was determined as 11%; in assay [2], 0%; in assay [3] it was 0%; in assay [4], 0%; in assay [5], 6%; in [6] it was 19%. Also, the “%Inh” value in assay [7] is listed as 12%; in assay [8], 9%; in assay [9], 0%; in assay [10], 11%; in assay [11], 0%; in assay [12], 28%. In addition, the “%Inh” value is given as 0% in assay [13]; 24% in [14]; 5% in assay [15]; 0% in assay [16]; 15% in assay [17]; 13% in assay [18]. Besides, the “%Inh” value was determined as 8% in assay [19] and 0% in assay [20].
For `COc1cc2ncn(-c3cc(OCc4sccc4Cl)c(C(N)=O)s3)c2cc1OC` [GSK448459], the “%Inh” value in [1] worked out at 0%; in [2] it was 0%; in assay [3], 0%; in assay [4], 2%; in assay [5], 0%; in assay [6], 11%. Besides, the “%Inh” value was determined as 3% in [7]; 9% in assay [8]; 6% in [9]; 0% in assay [10]; 28% in assay [11]; 44% in [12]. In addition, the “%Inh” value worked out at 0% in [13]; 31% in assay [14]; 0% in assay [15]; 0% in [16]; 8% in assay [17]; 0% in assay [18]. Moreover, the figures for the “%Inh” value in assay [19] and in assay [20] were 0% and 20%, respectively.
For `CNc1ncnc2[nH]ncc12` [SKF-18355], the “%Inh” value in [1] is listed as 11%; in assay [2], 0%; in assay [3] it was 0%; in assay [4], 0%; in [5], 0%; in assay [6], 29%. For the same compound, the “%Inh” value in [7] came out at 0%; in assay [8] it was 0%; in assay [9], 0%; in assay [10], 0%; in assay [11], 0%; in [12], 17%. Moreover, the “%Inh” value in assay [13] worked out at 22%; in [14], 4%; in assay [15], 0%; in assay [16] it was 0%; in assay [17], 0%; in assay [18], 0%. Further, the “%Inh” value is given as 0% in assay [19] and 14% in assay [20].
In the case of `CN(C1=C(c2ccccc2)C(=O)NC1=O)c1ccccc1` [SB-334860], the “%Inh” value in assay [1] was determined as 24%; in [2], 6%; in [3], 6%; in assay [4], 10%; in [5] it was 2%; in [6], 6%. In addition, the “%Inh” value in assay [7] is 8%; in assay [8] it was 20%; in assay [9], 11%; in assay [10], 9%; in assay [11], 20%; in [12], 29%. The “%Inh” value in assay [13] stood at 0%; in assay [14] it was 33%; in [15] it was 1%; in [16], 13%; in [17], 1%; in assay [18], 44%. The “%Inh” value in assay [19] and in assay [20] was 0% each time.
Consider `NS(=O)(=O)CCc1cccc(Nc2nccc(-c3c(-c4cccc(NC(=O)c5c(F)cccc5F)c4)nn4ccccc34)n2)c1` [GSK336735], for which the “%Inh” value is 30% in assay [1]; 45% in assay [2]; 0% in assay [3]; 48% in [4]; 8% in assay [5]; 60% in assay [6]. Besides, the “%Inh” value is given as 26% in assay [7]; 18% in assay [8]; 0% in assay [9]; 11% in assay [10]; 97.1% in [11]; 98.7% in [12]. The “%Inh” value is 94% in assay [13]; 100% in [14]; 7% in assay [15]; 0% in [16]; 0% in assay [17]; 10% in assay [18]. The “%Inh” value is 45% in [19] and 0% in assay [20].
Take `N#Cc1c(N2CCOCC2)sc(-c2ccn[nH]2)c1-c1ccc(Cl)cc1`: the “%Inh” value in assay [1] was 11%; in assay [2] it was 0%; in [3], 16%; in assay [4] it was 27%; in [5], 5%; in assay [6], 7%. The “%Inh” value is given as 14% in assay [7]; 0% in assay [8]; 15% in assay [9]; 12% in assay [10]; 38% in [11]; 0% in assay [12]. Moreover, the “%Inh” value in assay [13] is 22%; in assay [14], 11%; in assay [15] it was 0%; in assay [16] it was 24%; in [17], 0%; in [18], 0%. In addition, the “%Inh” value was 0% in [19] and 5% in assay [20].
`Cc1nnc(-c2ccc(C)c(-c3ccc(C(=O)Nc4ccc(NS(C)(=O)=O)cc4)cc3)c2)o1` [GW702865]: the “%Inh” value in assay [1] turned out to be 8%; in [2], 0%; in assay [3], 0%; in assay [4], 0%; in assay [5], 0%; in assay [6], 3%. Besides, the “%Inh” value in [7] is reported as 6%; in [8], 10%; in assay [9], 0%; in assay [10], 5%; in [11] it was 10%; in assay [12], 33%. Besides, the “%Inh” value in [13] was 20%; in assay [14], 8%; in [15], 10%; in assay [16], 0%; in [17], 0%; in assay [18] it was 0%. The “%Inh” value in [19] and in assay [20] was 0% throughout.
In the case of `[2H]C([2H])(c1cccc(C(F)(F)F)c1C)n1ccn2c(=O)nc(N3CCOCC3)cc12` [GSK2336394], the “%Inh” value in assay [1] is given as 0%; in assay [2] it was 1%; in [3], 0%; in [4] it was 0%; in assay [5], 11%; in [6], 19%. Moreover, the “%Inh” value is recorded as 20% in [7]; 0% in assay [8]; 7% in assay [9]; 8% in assay [10]; 11% in assay [11]; 20% in [12]. The “%Inh” value in assay [13] is given as 0%; in assay [14], 24%; in assay [15], 0%; in [16], 0%; in assay [17] it was 0%; in [18], 0%. Further, the “%Inh” value in assay [19] and in [20] was 0% each time.
Regarding `Nc1nccc(-c2c(-c3ccc(F)cc3)ncn2C2CCN(CC(F)(F)F)CC2)n1` [SB-236560], the “%Inh” value in assay [1], in assay [2], in [3], in [4], in [5] and in [6] was 0% throughout. Moreover, the “%Inh” value in assay [7] is on record as 0%; in [8], 14%; in [9], 0%; in assay [10] it was 0%; in [11], 44%; in assay [12], 59%. Besides, the “%Inh” value in assay [13] came to 4%; in assay [14] it was 34%; in [15], 0%; in [16], 0%; in assay [17], 0%; in assay [18] it was 0%. For the same compound, the “%Inh” value in [19] turned out to be 0%; in assay [20], 16%.
Take `Cc1nnc(-c2ccc3ncc(-c4ccc(S(C)=O)cc4)n3c2)o1` (stereo not drawn): the “%Inh” value stood at 2% in [1]; 8% in [2]; 11% in assay [3]; 22% in assay [4]; 1% in assay [5]; 1% in assay [6]. Moreover, the “%Inh” value in assay [7] worked out at 0%; in assay [8] it was 18%; in assay [9] it was 12%; in assay [10], 0%; in [11] it was 13%; in assay [12] it was 65%. Further, the “%Inh” value amounted to 3% in assay [13]; 0% in assay [14]; 0% in assay [15]; 0% in assay [16]; 0% in [17]; 0% in assay [18]. Further, the “%Inh” value in assay [19] and in assay [20] was 0% each time.
Turning to `O=C(NCCCN1CCOCC1)c1cccc(Nc2nccc(Nc3ccc(Oc4ccccc4)cc3)n2)c1` [GW663929], the “%Inh” value turned out to be 25% in [1]; 3% in assay [2]; 0% in assay [3]; 3% in assay [4]; 0% in [5]; 0% in assay [6]. In addition, the “%Inh” value in assay [7] stood at 1%; in [8] it was 0%; in assay [9], 2%; in assay [10], 14%; in assay [11] it was 55%; in [12] it was 38%. The “%Inh” value in assay [13] amounted to 99.3%; in assay [14], 79%; in assay [15], 0%; in [16] it was 0%; in assay [17] it was 0%; in [18] it was 34%. For the same compound, the “%Inh” value was determined as 27% in [19] and 0% in assay [20].
